The structures appear in SMILES notation. Activity calls are given as the source filed them. Rule for the calls: active = hit-call score of the fitted dose curve at least 0.9, where 1 is the maximum; inactive = score below 0.9.

Read-out in test [1]: Urokinase-type plasminogen activator receptor (uPAR), PLAUR (gene 5329)
As to the kind of experiment: BSK_4H_uPAR: BioMAP Diversity Plus: 4H Assay for Urokinase-type plasminogen activator receptor (uPAR) Biomarker Activity (AID 2283030). Particulars: primary human endothelial cells (HUVEC); actives raise or lower the signal. The method, boiled down: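 Human umbilical vein endothelial cells in the 4H system, 24 h after chemical dosing. Cell-surface uPAR measured by ELISA, fitted in both directions versus DMSO; cytotoxicity checked by SRB total protein in parallel cultures.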

Read-out in test [2]: Vascular endothelial growth factor receptor 2 (Homo sapiens) (UniProt P35968)
As to the kind of experiment: BSK_4H_VEGFRII: BioMAP Diversity Plus: 4H Assay for Vascular endothelial growth factor receptor 2 (VEGFR2) Biomarker Activity (AID 2283031). Particulars: primary human endothelial cells (HUVEC); actives raise or lower the signal. The method, boiled down:
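Primary human umbilical vein endothelial cells (4H system), 24 h exposure; cell-surface VEGFR2 measured by ELISA. Bidirectional fitting versus DMSO; cytotoxicity checked in parallel by SRB total-protein staining.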

Read-out in test [3]: Human Leukocyte Antigen - DR isotype (HLADR), HLA-DRA (gene 3122)
In words: BSK_BE3C_HLADR: BioMAP Diversity Plus: BE3C Assay for Human Leukocyte Antigen - DR isotype (HLADR) Biomarker Activity (AID 2283032). The following applies: primary human bronchial epithelial cells; actives raise or lower the signal. The method, boiled down: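 Human primary bronchial epithelial cells in the BE3C system were exposed to chemicals for 24 h, after which HLA-DR levels were quantified by ELISA. Activity was fitted bidirectionally, gain or loss of signal, against DMSO as negative control and baseline.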

Read-out in test [4]: Vascular cell adhesion molecule 1 (VCAM1), VCAM1 (gene 7412)
In words: BSK_4H_VCAM1: BioMAP Diversity Plus: 4H Assay for Vascular cell adhesion molecule 1 (VCAM1) Biomarker Activity (AID 2283033).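 Note: cell-surface VCAM-1 protein measured by ELISA.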 The following applies: primary human endothelial cells (HUVEC); actives raise or lower the signal. Summed up: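 Primary human umbilical vein endothelial cells were exposed to chemicals for 24 h, after which VCAM-1 was quantified by ELISA. Responses were fitted bidirectionally against DMSO as negative control and activity baseline.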

Read-out in test [5]: Interferon-gamma inducible Protein 10 (IP10), CXCL10 (gene 3627)
As to the kind of experiment: BSK_BE3C_IP10: BioMAP Diversity Plus: BE3C Assay for Interferon-gamma inducible Protein 10 (IP10) Biomarker Activity (AID 2283034). The following applies: primary human bronchial epithelial cells; actives raise or lower the signal. The method, boiled down: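 Human primary bronchial epithelial cells were exposed to chemicals for 24 hours, after which IP-10 levels were measured by ELISA. Data were fitted bidirectionally against DMSO, which served as the negative control and activity baseline.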

Read-out in test [6]: Monokine induced gamma interferon (MIG), CXCL9 (gene 4283)
As to the kind of experiment: BSK_BE3C_MIG: BioMAP Diversity Plus: BE3C Assay for Monokine induced gamma interferon (MIG) Biomarker Activity (AID 2283035). The following applies: primary human bronchial epithelial cells; actives raise or lower the signal. The method, boiled down: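 Primary human bronchial epithelial cells treated for 24 h; MIG levels measured by ELISA, fitted bidirectionally versus DMSO. Parallel SRB total-protein staining assessed cytotoxicity.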

Read-out in test [7]: Transforming growth factor beta 1 (TGFb1), TGFB1 (gene 7040)
As to the kind of experiment: BSK_BE3C_TGFb1: BioMAP Diversity Plus: BE3C Assay for Transforming growth factor beta 1 (TGFb1) Biomarker Activity (AID 2283036). Particulars: primary human bronchial epithelial cells; actives raise or lower the signal. The method, boiled down: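 Human primary bronchial epithelial cells (BE3C system) were dosed with chemical and TGF-b1 levels measured by ELISA at 24 h. Activity was fitted bidirectionally relative to DMSO negative control as baseline.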

Read-out in test [8]: Plasminogen activator inhibitor-1 (PAI1), SERPINE1 (gene 5054)
In words: BSK_BE3C_PAI1: BioMAP Diversity Plus: BE3C Assay for Plasminogen activator inhibitor-1 (PAI1) Biomarker Activity (AID 2283037). Particulars: primary human bronchial epithelial cells; actives raise or lower the signal. The method, boiled down: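 Human primary bronchial epithelial cells were exposed to chemical for 24 h, then PAI-1 was quantified by ELISA. Activity was fitted bidirectionally relative to the DMSO negative control baseline.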

Read-out in test [9]: urokinase plasminogen activator (uPA), PLAU (gene 5328)
In words: BSK_BE3C_uPA: BioMAP Diversity Plus: BE3C Assay for urokinase plasminogen activator (uPA) Biomarker Activity (AID 2283038).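 Note: uPA protein level quantified by ELISA in cell cultures; uPA read one day after compound addition.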 Particulars: primary human bronchial epithelial cells; actives raise or lower the signal. The method, boiled down:
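Primary human bronchial epithelial cells, uPA measured by ELISA 24 h after dosing. Bidirectional change relative to DMSO; cytotoxicity checked in parallel cultures by sulforhodamine B total-protein staining.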

Read-out in test [10]: Urokinase-type plasminogen activator receptor (uPAR), PLAUR (gene 5329)
In words: BSK_BE3C_uPAR: BioMAP Diversity Plus: BE3C Assay for Urokinase-type plasminogen activator receptor (uPAR) Biomarker Activity (AID 2283039).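 Note: cells exposed to compound for one day before measurement.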 The following applies: primary human bronchial epithelial cells; actives raise or lower the signal. The method, boiled down:
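Primary human bronchial epithelial cells were dosed with chemical and harvested 24 h later; uPAR was quantified by ELISA. Activity was fitted bidirectionally against DMSO as negative control and baseline.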

Read-out in test [11]: Interleukin-6 (IL6), IL6 (gene 3569)
In words: BSK_CASM3C_IL6: BioMAP Diversity Plus: CASM3C Assay for Interleukin-6 (IL6) Biomarker Activity for (AID 2283040). Particulars: primary human coronary artery smooth muscle cells; actives raise or lower the signal.

Read-out in test [12]: Interleukin-8 (IL8), CXCL8 (gene 3576)
In words: BSK_CASM3C_IL8: BioMAP Diversity Plus: CASM3C Assay for Interleukin-8 (IL8) Biomarker Activity (AID 2283042).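 Note: IL-8 protein level quantified by ELISA.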 Particulars: primary human coronary artery smooth muscle cells; actives raise or lower the signal.

Read-out in test [13]: Human Leukocyte Antigen - DR isotype (HLADR), HLA-DRA (gene 3122)
In words: BSK_CASM3C_HLADR: BioMAP Diversity Plus: CASM3C Assay for Human Leukocyte Antigen - DR isotype (HLADR) Biomarker Activity (AID 2283043).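 Note: cell-surface HLA-DR protein level quantified by ELISA.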 The following applies: primary human coronary artery smooth muscle cells; actives raise or lower the signal.

Read-out in test [14]: Macrophage colony-stimulating factor (MCSF), CSF1 (gene 1435)
In words: BSK_CASM3C_MCSF: BioMAP Diversity Plus: CASM3C Assay for Macrophage colony-stimulating factor (MCSF) Biomarker Activity (AID 2283044).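 Note: M-CSF protein amount quantified by ELISA after 24 h exposure.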 The following applies: primary human coronary artery smooth muscle cells; actives raise or lower the signal.

Read-out in test [15]: Low-density lipoprotein receptor (LDLR), LDLR (gene 3949)
As to the kind of experiment: BSK_CASM3C_LDLR: BioMAP Diversity Plus: CASM3C Assay for Low-density lipoprotein receptor (LDLR) Biomarker Activity (AID 2283045).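 Note: LDLR protein level on the cell surface quantified by ELISA.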 Particulars: primary human coronary artery smooth muscle cells; actives raise or lower the signal.

Read-out in test [16]: Monocyte Chemoattractant Protein-1 (MCP1), CCL2 (gene 6347)
As to the kind of experiment: BSK_CASM3C_MCP1: BioMAP Diversity Plus: CASM3C Assay for Monocyte Chemoattractant Protein-1 (MCP1) Biomarker Activity (AID 2283046).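 Note: MCP-1 level quantified by ELISA 24 h after dosing.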 Particulars: primary human coronary artery smooth muscle cells; actives raise or lower the signal.

Test [17] can be described thus: BSK_CASM3C_Proliferation: Cell Proliferation Assessment in the BioMAP Diversity Plus: CASM3C Assay (AID 2283047).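 Note: sulforhodamine B total protein stain as relative cell number at 560 nm; sub-confluent cells exposed 48 h before staining; fitted both ways against DMSO so gain or loss of cell number.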 Particulars: primary human coronary artery smooth muscle cells.
Read-out in test [18]: Monokine induced gamma interferon (MIG), CXCL9 (gene 4283)
As to the kind of experiment: BSK_CASM3C_MIG: BioMAP Diversity Plus: CASM3C Assay for Monokine induced gamma interferon (MIG) Biomarker Activity (AID 2283048). Particulars: primary human coronary artery smooth muscle cells; actives raise or lower the signal.

Read-out in test [19]: serum amyloid A (SAA), SAA1 (gene 6288)
As to the kind of experiment: BSK_CASM3C_SAA: BioMAP Diversity Plus: CASM3C Assay for serum amyloid A (SAA) Biomarker Activity (AID 2283049).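 Note: SAA protein level quantified by ELISA.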 Particulars: primary human coronary artery smooth muscle cells; actives raise or lower the signal.

Read-out in test [20]: Tissue plasminogen activator (tPA), PLAT (gene 5327)
As to the kind of experiment: BSK_BE3C_tPA: BioMAP Diversity Plus: BE3C Assay for Tissue plasminogen activator (tPA) Biomarker Activity (AID 2283041).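 Note: tPA level quantified by ELISA one day after compound addition.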 The following applies: primary human bronchial epithelial cells; actives raise or lower the signal. The method, boiled down: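 Human primary bronchial epithelial cells were dosed with chemical and tPA biomarker levels measured by ELISA 24 hours later. Activity was fitted bidirectionally against DMSO as negative control and baseline.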

Turning to `CCCCCCOC(=O)CCCCC(=O)OCCCCCC`, the result in test [1], in [2], in [3], in test [4], in test [5] and in test [6] was inactive. Further, the outcome in test [7], in test [8], in [9], in test [10], in [11] and in [12] was inactive. For the same molecule, the outcome in test [13], in test [14], in [15], in test [16], in test [17] and in test [18] was inactive. Besides, the outcome in test [19] was inactive.
For the molecule `CC=C(C)C(C)=O`, the outcome in test [2], in test [3], in [4], in test [6], in test [7] and in [8] was inactive. Moreover, the outcome in test [9], in [10], in [11], in test [20], in test [12] and in test [13] was inactive. Besides, the outcome in test [14], in test [15], in test [16], in [17], in test [18] and in test [19] was inactive. Further, the AC50 in test [5] was 20000 nM (active).
With `CCC1(C)C(=O)N(Cl)C(=O)N1Cl` (configuration not stated), the result in test [2], in test [3], in test [4], in test [5], in test [6] and in [7] was inactive. Also, the result in test [8], in [9], in test [10], in test [11], in test [20] and in test [12] was inactive. The result in [13], in test [14], in test [15], in [16], in [17] and in test [18] was inactive. For the same molecule, the result in test [19] was inactive.
Take `CCCCCCCCC(CO)CCCCCC` (configuration not stated): the result in test [2], in [3], in test [4], in test [6], in test [7] and in test [9] was inactive. In addition, the outcome in test [10], in [11], in [20], in test [12], in [13] and in test [14] was inactive. Further, the outcome in [15], in test [16], in [17], in test [18] and in [19] was inactive. The AC50 was 2010 nM (active) in test [5] and 1360 nM (active) in [8].
As to `O=C(Oc1ccccc1)c1ccccc1C(=O)Oc1ccccc1`, the result in test [1], in [2], in test [3], in test [4], in test [5] and in test [6] was inactive. Moreover, the outcome in test [7], in test [8], in test [9], in test [10], in [11] and in test [12] was inactive. Also, the outcome in [13], in [14], in [15], in [16], in test [17] and in [18] was inactive. In [19], the outcome was inactive.
As for `CCN1CN(CC)CN(CC)C1`, the result in [1], in test [2], in [3], in test [4], in test [5] and in [6] was inactive. The result in [7], in test [8], in test [9], in test [10], in test [11] and in test [12] was inactive. The outcome in [13], in test [14], in test [15], in test [16], in test [17] and in [18] was inactive. Further, the result in test [19] was inactive.
In the case of `CC(C)C(=O)OCCc1ccccc1`, the result in test [1], in test [2], in [3], in [4], in [5] and in [6] was inactive. In addition, the outcome in [8], in [9], in [10], in [11], in test [12] and in test [13] was inactive. In addition, the result in [14], in test [15], in test [16], in test [17], in test [18] and in test [19] was inactive.

Values taken from PubChem BioAssay (EPA / NIEHS).
